Assay results taken from ChEMBL document CHEMBL1961873, “Compounds: GSK PKIS; Assays: Nanosyn kinase panel” (2012).

Columns and labels:
[1] = biological target: Serine/threonine-protein kinase pim-2 (Homo sapiens) (UniProt Q9P1W9); settings: at 1 µM;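 note: each value is a mean of the inhibition measurements against the kinase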
[2] = biological target: Serine/threonine-protein kinase pim-3 (Homo sapiens) (UniProt Q86V86); settings: at 0.1 µM
[3] = biological target: Serine/threonine-protein kinase pim-3 (Homo sapiens) (UniProt Q86V86); settings: at 1 µM
[4] = biological target: T1, MAP kinase-activated protein kinase 5 (Homo sapiens) (UniProt Q8IW41); settings: at 0.1 µM
T1 sequence (whole entry): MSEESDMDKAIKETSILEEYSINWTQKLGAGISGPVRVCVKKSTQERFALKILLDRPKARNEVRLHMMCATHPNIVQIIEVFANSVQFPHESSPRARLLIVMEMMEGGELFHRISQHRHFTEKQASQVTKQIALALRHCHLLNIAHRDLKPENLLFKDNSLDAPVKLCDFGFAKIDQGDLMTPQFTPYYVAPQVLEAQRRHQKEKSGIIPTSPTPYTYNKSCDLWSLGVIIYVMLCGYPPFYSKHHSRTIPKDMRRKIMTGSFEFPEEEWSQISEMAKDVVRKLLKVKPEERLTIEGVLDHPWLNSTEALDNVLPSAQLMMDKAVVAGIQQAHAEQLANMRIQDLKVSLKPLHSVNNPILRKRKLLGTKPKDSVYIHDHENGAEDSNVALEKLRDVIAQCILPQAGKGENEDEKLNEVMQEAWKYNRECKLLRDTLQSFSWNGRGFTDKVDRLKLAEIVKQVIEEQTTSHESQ

[5] = biological target: T1, MAP kinase-activated protein kinase 5 (Homo sapiens); settings: at 1 µM
[6] = biological target: Serine/threonine-protein kinase SIK1 (Homo sapiens) (UniProt P57059); settings: at 0.1 µM
[7] = biological target: Serine/threonine-protein kinase SIK1 (Homo sapiens) (UniProt P57059); settings: at 1 µM
[8] = biological target: Serine/threonine-protein kinase SIK2 (Homo sapiens) (UniProt Q9H0K1); settings: at 0.1 µM
[9] = biological target: Serine/threonine-protein kinase SIK2 (Homo sapiens) (UniProt Q9H0K1); settings: at 1 µM
[10] = biological target: T2, Serine/threonine-protein kinase TBK1 (Homo sapiens) (UniProt Q9UHD2); settings: at 0.1 µM
T2 sequence (whole entry): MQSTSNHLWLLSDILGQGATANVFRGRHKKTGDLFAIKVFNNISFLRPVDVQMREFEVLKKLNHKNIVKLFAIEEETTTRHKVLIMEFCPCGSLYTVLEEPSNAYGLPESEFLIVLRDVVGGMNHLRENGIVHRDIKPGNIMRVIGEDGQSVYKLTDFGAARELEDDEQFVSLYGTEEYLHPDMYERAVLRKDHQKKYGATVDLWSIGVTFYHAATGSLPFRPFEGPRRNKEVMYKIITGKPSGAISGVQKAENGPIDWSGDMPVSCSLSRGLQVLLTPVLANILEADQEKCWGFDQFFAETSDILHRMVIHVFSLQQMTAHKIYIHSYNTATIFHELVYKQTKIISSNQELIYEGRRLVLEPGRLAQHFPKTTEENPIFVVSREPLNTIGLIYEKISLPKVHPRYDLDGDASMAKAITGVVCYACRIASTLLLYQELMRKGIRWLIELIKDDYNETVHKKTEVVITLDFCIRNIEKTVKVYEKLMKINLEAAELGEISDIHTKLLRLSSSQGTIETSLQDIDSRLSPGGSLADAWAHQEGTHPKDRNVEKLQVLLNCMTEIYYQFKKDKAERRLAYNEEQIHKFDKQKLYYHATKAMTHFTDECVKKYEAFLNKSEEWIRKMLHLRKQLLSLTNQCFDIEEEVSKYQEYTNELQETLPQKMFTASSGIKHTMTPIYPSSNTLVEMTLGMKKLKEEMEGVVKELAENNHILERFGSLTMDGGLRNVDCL

[11] = biological target: T2, Serine/threonine-protein kinase TBK1 (Homo sapiens); settings: at 1 µM
[12] = biological target: T3, Testis-specific serine/threonine-protein kinase 1 (Homo sapiens) (UniProt Q9BXA7); settings: at 0.1 µM
T3 sequence (whole entry): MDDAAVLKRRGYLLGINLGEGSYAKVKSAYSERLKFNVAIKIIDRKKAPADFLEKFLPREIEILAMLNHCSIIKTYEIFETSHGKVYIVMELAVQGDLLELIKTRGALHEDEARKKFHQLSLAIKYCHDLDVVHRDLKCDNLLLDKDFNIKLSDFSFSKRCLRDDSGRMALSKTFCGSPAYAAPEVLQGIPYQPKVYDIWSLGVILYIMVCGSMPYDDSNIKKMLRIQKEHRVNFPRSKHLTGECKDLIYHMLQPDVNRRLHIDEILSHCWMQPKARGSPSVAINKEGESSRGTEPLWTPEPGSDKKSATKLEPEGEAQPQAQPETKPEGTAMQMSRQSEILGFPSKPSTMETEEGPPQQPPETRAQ

[13] = biological target: T3, Testis-specific serine/threonine-protein kinase 1 (Homo sapiens); settings: at 1 µM
[14] = biological target: T4, Testis-specific serine/threonine-protein kinase 2 (Homo sapiens) (UniProt Q96PF2); settings: at 0.1 µM
T4 sequence (whole entry): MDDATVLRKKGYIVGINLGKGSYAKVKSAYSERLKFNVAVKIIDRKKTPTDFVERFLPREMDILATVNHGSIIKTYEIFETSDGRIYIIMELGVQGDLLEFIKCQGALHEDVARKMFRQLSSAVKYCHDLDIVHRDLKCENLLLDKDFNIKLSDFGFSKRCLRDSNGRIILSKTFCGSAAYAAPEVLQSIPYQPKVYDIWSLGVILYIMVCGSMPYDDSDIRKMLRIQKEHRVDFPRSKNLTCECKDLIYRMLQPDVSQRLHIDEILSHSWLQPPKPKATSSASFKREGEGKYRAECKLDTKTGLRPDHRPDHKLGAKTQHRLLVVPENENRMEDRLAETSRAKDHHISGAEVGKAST

[15] = biological target: T4, Testis-specific serine/threonine-protein kinase 2 (Homo sapiens); settings: at 1 µM
[16] = biological target: Casein kinase I isoform alpha (Homo sapiens) (UniProt P48729); settings: at 0.1 µM
[17] = biological target: Casein kinase I isoform alpha (Homo sapiens) (UniProt P48729); settings: at 1 µM
[18] = biological target: Casein kinase I isoform gamma-1 (Homo sapiens) (UniProt Q9HCP0); settings: at 0.1 µM
[19] = biological target: Casein kinase I isoform gamma-1 (Homo sapiens) (UniProt Q9HCP0); settings: at 1 µM
[20] = biological target: Casein kinase I isoform gamma-2 (Homo sapiens) (UniProt P78368); settings: at 0.1 µM;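 note: values are mean inhibition figures reported as part of the GSK PKIS dataset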
Chain of Casein kinase I isoform gamma-2 (Homo sapiens) (P78368 whole entry, looked up, canonical isoform): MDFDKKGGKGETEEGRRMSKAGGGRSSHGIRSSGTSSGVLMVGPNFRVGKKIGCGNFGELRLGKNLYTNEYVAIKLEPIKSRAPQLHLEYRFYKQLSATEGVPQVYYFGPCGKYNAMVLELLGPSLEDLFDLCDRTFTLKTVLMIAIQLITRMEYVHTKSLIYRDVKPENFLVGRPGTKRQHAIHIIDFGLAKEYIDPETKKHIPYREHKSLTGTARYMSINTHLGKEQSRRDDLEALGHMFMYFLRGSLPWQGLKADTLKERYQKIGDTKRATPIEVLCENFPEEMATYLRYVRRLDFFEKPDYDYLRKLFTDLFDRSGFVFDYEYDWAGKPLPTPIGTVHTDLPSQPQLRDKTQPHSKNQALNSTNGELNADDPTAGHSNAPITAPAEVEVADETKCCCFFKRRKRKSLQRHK

Chain of Casein kinase I isoform alpha (Homo sapiens) (P48729 2-337 limits assumed): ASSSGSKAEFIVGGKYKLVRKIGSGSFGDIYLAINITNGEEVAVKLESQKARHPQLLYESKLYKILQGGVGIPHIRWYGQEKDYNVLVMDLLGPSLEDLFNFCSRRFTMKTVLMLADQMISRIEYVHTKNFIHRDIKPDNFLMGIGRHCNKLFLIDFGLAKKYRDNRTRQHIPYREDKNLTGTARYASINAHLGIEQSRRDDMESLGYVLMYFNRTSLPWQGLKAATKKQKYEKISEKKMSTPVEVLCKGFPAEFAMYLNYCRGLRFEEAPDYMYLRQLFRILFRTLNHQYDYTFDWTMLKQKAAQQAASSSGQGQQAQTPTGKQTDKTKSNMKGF
Chain of Serine/threonine-protein kinase pim-2 (Homo sapiens) (Q9P1W9 whole entry, looked up): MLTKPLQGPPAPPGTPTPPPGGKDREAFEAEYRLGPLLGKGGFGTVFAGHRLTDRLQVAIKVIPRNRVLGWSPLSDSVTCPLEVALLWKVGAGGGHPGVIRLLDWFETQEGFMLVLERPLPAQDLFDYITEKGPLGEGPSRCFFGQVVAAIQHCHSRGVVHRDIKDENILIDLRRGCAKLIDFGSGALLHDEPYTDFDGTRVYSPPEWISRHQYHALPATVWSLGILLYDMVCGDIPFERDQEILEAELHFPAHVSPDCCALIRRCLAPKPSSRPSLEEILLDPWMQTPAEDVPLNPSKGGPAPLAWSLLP
Chain of Casein kinase I isoform gamma-1 (Homo sapiens) (Q9HCP0 whole entry, looked up, canonical isoform): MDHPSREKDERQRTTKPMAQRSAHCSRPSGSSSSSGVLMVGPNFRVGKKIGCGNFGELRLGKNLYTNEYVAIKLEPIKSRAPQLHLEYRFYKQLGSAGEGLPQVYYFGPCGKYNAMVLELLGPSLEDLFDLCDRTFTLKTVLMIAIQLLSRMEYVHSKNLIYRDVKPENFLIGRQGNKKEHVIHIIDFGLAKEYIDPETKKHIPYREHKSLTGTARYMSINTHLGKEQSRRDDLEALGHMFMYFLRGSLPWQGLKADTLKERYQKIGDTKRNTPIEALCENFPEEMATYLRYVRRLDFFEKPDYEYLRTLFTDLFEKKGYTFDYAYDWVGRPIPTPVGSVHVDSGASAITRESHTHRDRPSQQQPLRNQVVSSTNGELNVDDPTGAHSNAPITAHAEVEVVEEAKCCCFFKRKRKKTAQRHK
Chain of Serine/threonine-protein kinase SIK2 (Homo sapiens) (Q9H0K1 whole entry, looked up): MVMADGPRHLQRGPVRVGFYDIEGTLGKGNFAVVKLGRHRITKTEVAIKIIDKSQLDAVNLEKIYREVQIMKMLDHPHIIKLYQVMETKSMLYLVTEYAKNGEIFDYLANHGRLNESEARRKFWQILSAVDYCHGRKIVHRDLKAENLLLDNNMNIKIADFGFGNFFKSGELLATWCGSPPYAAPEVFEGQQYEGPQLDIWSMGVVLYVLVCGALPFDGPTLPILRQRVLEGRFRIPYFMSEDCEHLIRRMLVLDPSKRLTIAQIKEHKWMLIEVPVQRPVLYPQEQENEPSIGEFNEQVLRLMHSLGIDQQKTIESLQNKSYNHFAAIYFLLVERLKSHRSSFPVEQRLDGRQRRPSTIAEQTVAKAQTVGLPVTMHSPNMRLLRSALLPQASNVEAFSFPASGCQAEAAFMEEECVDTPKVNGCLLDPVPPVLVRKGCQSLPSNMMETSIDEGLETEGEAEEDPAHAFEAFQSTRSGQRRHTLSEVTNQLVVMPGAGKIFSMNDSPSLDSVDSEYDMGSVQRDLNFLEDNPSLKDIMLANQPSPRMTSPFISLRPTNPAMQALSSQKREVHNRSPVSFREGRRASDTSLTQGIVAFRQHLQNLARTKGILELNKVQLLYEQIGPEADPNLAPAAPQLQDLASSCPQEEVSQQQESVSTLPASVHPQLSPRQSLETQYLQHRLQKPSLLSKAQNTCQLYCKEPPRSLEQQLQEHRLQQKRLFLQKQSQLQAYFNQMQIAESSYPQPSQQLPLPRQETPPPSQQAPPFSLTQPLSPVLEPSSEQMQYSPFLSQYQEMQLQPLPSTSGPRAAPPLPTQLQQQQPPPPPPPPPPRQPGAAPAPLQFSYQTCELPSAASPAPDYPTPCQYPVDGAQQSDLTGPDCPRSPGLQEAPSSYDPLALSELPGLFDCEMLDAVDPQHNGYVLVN
Chain of Serine/threonine-protein kinase SIK1 (Homo sapiens) (P57059 whole entry): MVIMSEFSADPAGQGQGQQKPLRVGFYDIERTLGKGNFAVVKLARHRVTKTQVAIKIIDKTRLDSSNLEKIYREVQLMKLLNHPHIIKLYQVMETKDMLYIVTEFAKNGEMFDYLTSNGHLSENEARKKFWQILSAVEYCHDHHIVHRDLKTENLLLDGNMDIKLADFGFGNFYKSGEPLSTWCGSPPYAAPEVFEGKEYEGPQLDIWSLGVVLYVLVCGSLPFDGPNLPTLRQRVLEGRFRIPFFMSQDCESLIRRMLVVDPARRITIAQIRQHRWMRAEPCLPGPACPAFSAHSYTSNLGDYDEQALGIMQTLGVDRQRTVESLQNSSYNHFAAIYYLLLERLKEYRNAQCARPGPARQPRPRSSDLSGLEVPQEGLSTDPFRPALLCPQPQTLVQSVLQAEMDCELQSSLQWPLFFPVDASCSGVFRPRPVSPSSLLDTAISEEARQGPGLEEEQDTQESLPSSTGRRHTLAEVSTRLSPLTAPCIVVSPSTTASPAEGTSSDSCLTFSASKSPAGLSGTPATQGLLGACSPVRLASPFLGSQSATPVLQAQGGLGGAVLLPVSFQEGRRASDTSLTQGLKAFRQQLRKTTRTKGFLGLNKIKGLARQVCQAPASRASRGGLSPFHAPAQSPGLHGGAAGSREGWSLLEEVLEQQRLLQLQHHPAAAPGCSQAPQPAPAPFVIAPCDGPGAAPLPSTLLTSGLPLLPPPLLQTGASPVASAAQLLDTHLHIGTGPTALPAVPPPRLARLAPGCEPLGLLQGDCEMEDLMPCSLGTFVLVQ

| Compound | inhibition [1] | inhibition [2] | inhibition [3] | inhibition [4] | inhibition [5] | inhibition [6] | inhibition [7] | inhibition [8] | inhibition [9] | inhibition [10] | inhibition [11] | inhibition [12] | inhibition [13] | inhibition [14] | inhibition [15] | inhibition [16] | inhibition [17] | inhibition [18] | inhibition [19] | inhibition [20] |
| --- | --- | --- | --- | --- | --- | --- | --- | --- | --- | --- | --- | --- | --- | --- | --- | --- | --- | --- | --- | --- |
| NC(=O)c1cccc(Nc2nccc(Nc3cccc(F)c3)n2)c1 | 0.31% | 0.13% | 2% | 0.33% | -0.56% | 9.14% | 37% | 7.47% | 25.1% | 1.55% | 6.93% | -0.18% | 0.75% | 0.59% | -0.96% | -0.75% | 1.32% | 0.88% | 1.67% | 0.97% |
| CN(C)c1cc2c(Nc3ccc4c(cnn4Cc4ccccc4)c3)ncnc2cn1 | 0.31% | -0.8% | 0.43% | 0.61% | 0.28% | 3.9% | 4.59% | 2.41% | 4.92% | 1.07% | 3.14% | 3.54% | -2.44% | 1.31% | -1.33% | 0.64% | 4.63% | 2.47% | 3.24% | 2.05% |
| CN(c1ccc(NC(=O)Nc2ccc(OC(F)(F)F)cc2)cc1)c1ccnc(Nc2cccc(S(N)(=O)=O)c2)n1 | 0.39% | 0.72% | -1.83% | 0.88% | -0.8% | 3.04% | 7.29% | 0.98% | -0.49% | 0.04% | 9.01% | 1.37% | 2.44% | 1.3% | 1.3% | 2.69% | -0.75% | 2.75% | 3.06% | 2.32% |
| CN(C)C(=O)O[C@H]1CN[C@H](C#Cc2cc3ncnc(Nc4ccc(OCc5cccc(F)c5)c(Cl)c4)c3s2)C1 | 0.45% | -0.1% | -1.11% | 0.7% | -0.94% | 4.32% | 5.89% | 11.5% | 12.2% | -0.37% | 4.42% | 1.61% | 0.19% | 0.42% | -1.25% | -3.89% | 2.94% | 1.92% | 2.06% | 2.17% |
| Cc1ccc(Nc2ccnc(Nc3cccc(C(N)=O)c3)n2)cc1O | -3.06% | 0.18% | 1.91% | 1.13% | 1.29% | 29.8% | 80.2% | 13.1% | 53.5% | 2.74% | 19.6% | 3.41% | 5.19% | 1.39% | 1.65% | 1.66% | 4.05% | -1.2% | 1.43% | -1.06% |
| Nc1ccc(C#Cc2cncnc2Nc2ccc(OCc3cccc(F)c3)c(Cl)c2)cc1 | 0.51% | -0.08% | 1.14% | 1.7% | 0.75% | 5.15% | 2.18% | -0.99% | 5.08% | 2.5% | 3.55% | 2.73% | 2.62% | 1.11% | 0.95% | 3.47% | 2.49% | 2.52% | 2.66% | 1.58% |
| Cc1ccc2c(c1)/C(=N/Nc1ccc(S(N)(=O)=O)cc1)C(=O)N2 | 1.85% | -0.58% | -0.92% | 0.02% | -2.03% | 1.14% | 1.4% | -5.87% | 10.4% | -2.1% | 6.6% | -0.94% | 0.43% | -0.24% | -1.16% | 0.07% | -0.4% | 0.78% | 1.26% | 0.31% |
| COc1ccc2ncnc(Nc3ccc(OCc4ccccc4)cc3)c2c1 | 0.96% | 0.32% | 0.59% | 0.99% | 1.13% | 1.08% | 5.56% | 3.18% | 3.43% | 1.67% | 1.27% | 1.95% | 3.16% | 0.6% | 2.34% | 6.26% | 8.76% | 1.48% | 2.76% | 1.66% |
| COc1cc2ncn(-c3cc(OCc4ccccc4S(C)(=O)=O)c(C#N)s3)c2cc1OC | 1.39% | -0.4% | -0.82% | 0.7% | -0.19% | 16.1% | 61% | 21.9% | 69.4% | 64.9% | 83% | 22.1% | 69.2% | 0.6% | 4.54% | 3.32% | 3.58% | 3.26% | 4.23% | 2.02% |
| Cc1cc(O)cc(C)c1/C=C/c1cncc(C(=O)N(C)C)c1 | 0.34% | -1.55% | -0.09% | 0.59% | -0.52% | 9.45% | 29.4% | 4.34% | 4.27% | 1.36% | 4.11% | 4.05% | 0.84% | 2.08% | 0.19% | 1.94% | 3.01% | 1.26% | 1.95% | 1.03% |
| Cc1cc(Cl)cc2c1NC(=O)C2=NNc1ccc(S(N)(=O)=O)cc1 | 0.51% | 0.42% | 2.98% | 1.54% | 2.85% | 1.46% | 4.61% | 5.46% | -2.05% | 1.17% | 1.59% | 4.21% | 4.86% | 2.71% | 5.17% | 1.05% | 0.59% | 1.63% | 1.59% | 1.66% |
| NS(=O)(=O)c1ccc(-c2cc3ccncc3cc2OCc2ccccc2)cc1 | -1.33% | -0.2% | 1.38% | 0.82% | 1.86% | 4.35% | 10.3% | 6.46% | 4.1% | 5.88% | 2.74% | 3.43% | 3.97% | 2.95% | 2.52% | 4.76% | 3.35% | 2.57% | 3.44% | 1.61% |
| COc1cc(Nc2nccc(-c3cnn4ncccc34)n2)cc(OC)c1 | 6.78% | 4.42% | 10.6% | 0.14% | 1.55% | 8.12% | 32.3% | 3.15% | 39.1% | 3.49% | 33.2% | 3.46% | 16.9% | 0.24% | 0.16% | 11.9% | 45.4% | 2.54% | 19.9% | 3.83% |
